Unmarked numbers belong to inactive results. Records with an inconclusive call do not appear. Where a call stands in place of a potency, no number is given. Activity calls are given as the source filed them. Unless noted, calls come from the whole dose curve; as a rule, active = well fitted curve in the direction sought with a large enough effect in the repeat runs; inconclusive = weak or mixed curves; inactive = no such curve, though single readings can be large; an effect the other way counts as inactive or inconclusive.
Assays:
[1] = qHTS assay to identify small molecule antagonists of the estrogen related receptor (ERR) signaling pathway from Tox21 library - cell viability counter screen (AID 1224834); note: nearly all actives have a fitted effect of over 30% in size
Method in brief: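 ERR cells, 2,000/well; 6 h settle at 37 C/5% CO2; pin-tool compound transfer in DMSO; 17.5 h at 37 C; CellTiter-Fluor, 30 min; fluorescence intensity.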

[2] = molecular target: Luciferin 4-monooxygenase (Photinus pyralis) (UniProt P08659); assay: qHTS assay to identify small molecule inhibitors of firefly luciferase (AID 1224835); note: nearly all actives have a fitted effect of over 25% in size; note: potency is the fitted concentration of half-maximal effect
Chain of Luciferin 4-monooxygenase (Photinus pyralis) (P08659 whole entry, looked up): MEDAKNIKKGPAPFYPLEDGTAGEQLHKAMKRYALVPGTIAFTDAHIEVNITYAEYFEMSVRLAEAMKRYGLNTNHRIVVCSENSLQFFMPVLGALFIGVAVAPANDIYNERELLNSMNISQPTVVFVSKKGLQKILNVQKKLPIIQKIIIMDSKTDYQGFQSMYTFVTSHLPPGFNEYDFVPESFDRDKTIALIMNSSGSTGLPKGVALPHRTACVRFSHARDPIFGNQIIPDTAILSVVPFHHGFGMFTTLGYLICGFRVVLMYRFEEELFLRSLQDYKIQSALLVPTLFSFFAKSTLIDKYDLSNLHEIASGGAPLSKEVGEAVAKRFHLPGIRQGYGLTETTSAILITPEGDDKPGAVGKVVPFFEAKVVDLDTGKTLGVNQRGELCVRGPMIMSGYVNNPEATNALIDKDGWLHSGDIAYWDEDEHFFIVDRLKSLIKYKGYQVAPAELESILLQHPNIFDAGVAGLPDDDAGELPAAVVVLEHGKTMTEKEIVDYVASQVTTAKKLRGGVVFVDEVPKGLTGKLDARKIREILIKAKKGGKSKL
Method in brief: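 Inhibition of purified Photinus luciferase is measured by luminescence. Substrate levels (D-luciferin, ATP) sit at their KM values. Each compound is tested in a concentration series.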

[3] = qHTS assay to identify small molecule agonists of the constitutive androstane receptor (CAR) signaling pathway - cell viability counter screen (AID 1224836); note: nearly all actives have a fitted effect of over 45% in size
Method in brief: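 Cell viability multiplexed with the CAR agonist screen: CellTiter-Fluor fluorescence after 23 hr at 37 C. HepG2-CYP2B6-hCAR cells got compounds at 15 concentrations with PK11195 at 0.75 uM final.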

[4] = molecular target: Nuclear receptor subfamily 1 group I member 3 (Homo sapiens) (UniProt Q14994); assay: qHTS assay to identify small molecule antagonists of the constitutive androstane receptor (CAR) signaling pathway (AID 1224838);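 note: HepG2 cells stably expressing hCAR with CYP2B6 luciferase reporter stimulated by CITCO; nearly all actives have a fitted effect of over 40% in size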
Chain of Nuclear receptor subfamily 1 group I member 3 (Homo sapiens) (Q14994 whole entry, looked up): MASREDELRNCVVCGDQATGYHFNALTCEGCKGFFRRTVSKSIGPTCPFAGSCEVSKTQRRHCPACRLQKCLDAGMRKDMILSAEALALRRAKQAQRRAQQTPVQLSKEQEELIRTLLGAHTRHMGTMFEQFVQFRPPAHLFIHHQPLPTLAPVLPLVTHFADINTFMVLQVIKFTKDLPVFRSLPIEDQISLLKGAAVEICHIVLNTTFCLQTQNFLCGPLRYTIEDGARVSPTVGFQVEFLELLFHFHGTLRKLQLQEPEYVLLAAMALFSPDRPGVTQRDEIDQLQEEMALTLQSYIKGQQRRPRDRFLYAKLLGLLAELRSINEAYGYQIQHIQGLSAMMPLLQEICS
Method in brief: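 Antagonist mode used CITCO at a final 50 nM to activate CAR in human hepatoma HepG2 cells carrying stable hCAR and a 2.2 kb CYP2B6 promoter-luciferase construct. Compounds were tested at 15 concentrations over 24 h, with luminescence as the end point.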

[5] = molecular target: Nuclear receptor subfamily 1 group I member 3 (Homo sapiens) (UniProt Q14994); assay: qHTS assay to identify small molecule agonists of the constitutive androstane receptor (CAR) signaling pathway (AID 1224839); note: nearly all actives have a fitted effect of over 15% in size; note: potency is the fitted concentration of half-maximal effect
Method in brief: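 Luminescent ONE-Glo read-out after 24 hr, 37 C exposure of double-stable HepG2-CYP2B6-hCAR reporter cells to a 15-point compound series, in the presence of 0.75 uM PK11195 (final).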

[6] = qHTS assay to identify small molecule antagonists of the estrogen related receptor signaling pathway with the pleiotropic PPARgamma coactivator (PGC) from Tox21 10K library - cell viability counter screen (AID 1224840; active = well fitted cell-killing curve with a large enough effect in the repeat runs, not every such curve was filed as active; note: nearly all actives have a fitted effect of over 40% in size)
Method in brief: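 Multiplexed viability counter screen in the PGC/ERR cell line: cells treated with DMSO-dissolved compounds for 17.5 hours at 37 C, then viability measured as CellTiter-Fluor fluorescence.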

[7] = molecular target: Thyrotropin receptor (Homo sapiens) (UniProt P16473); assay: qHTS assay to identify small molecule agonists of the thyroid stimulating hormone receptor (TSHR) signaling pathway (AID 1224843; calls by dose curve; note: nearly all actives have a fitted effect of over 45% in size)
Chain of Thyrotropin receptor (Homo sapiens) (P16473 whole entry, looked up): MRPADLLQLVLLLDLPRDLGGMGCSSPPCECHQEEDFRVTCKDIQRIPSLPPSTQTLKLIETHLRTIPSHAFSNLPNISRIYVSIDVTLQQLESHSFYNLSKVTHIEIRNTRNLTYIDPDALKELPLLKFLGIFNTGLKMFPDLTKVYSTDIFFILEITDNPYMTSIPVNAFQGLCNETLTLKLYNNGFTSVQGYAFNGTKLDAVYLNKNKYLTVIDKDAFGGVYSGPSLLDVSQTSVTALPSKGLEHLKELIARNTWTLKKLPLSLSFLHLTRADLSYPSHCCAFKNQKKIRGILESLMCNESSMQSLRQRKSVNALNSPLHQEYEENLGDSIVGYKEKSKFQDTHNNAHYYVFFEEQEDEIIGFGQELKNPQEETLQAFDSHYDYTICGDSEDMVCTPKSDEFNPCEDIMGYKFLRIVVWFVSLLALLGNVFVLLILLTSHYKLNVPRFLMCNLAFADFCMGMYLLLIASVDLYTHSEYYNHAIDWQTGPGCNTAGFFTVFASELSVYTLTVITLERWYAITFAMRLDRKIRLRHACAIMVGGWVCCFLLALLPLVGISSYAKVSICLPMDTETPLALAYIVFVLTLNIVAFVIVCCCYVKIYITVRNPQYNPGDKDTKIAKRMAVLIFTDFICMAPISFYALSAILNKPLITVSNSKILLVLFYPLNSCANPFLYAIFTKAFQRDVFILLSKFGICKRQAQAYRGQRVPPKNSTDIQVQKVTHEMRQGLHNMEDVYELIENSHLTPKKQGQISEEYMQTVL
Method in brief: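 A cell-based cAMP HTRF format was run in TSHR-transfected HEK293 cells, 800 per well. Treatment: 30 min, room temperature. Detection: 1 h with labelled cAMP and anti-cAMP cryptate. Concentration-response over 15 points, three replicates.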

[8] = qHTS assay to identify small molecule agonists of H2AX (AID 1224845; active = well fitted activation curve with a large enough effect in the signal ratio in the repeat runs, not every such curve was filed as active; the % refers to the signal ratio)
Method in brief: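 Phospho-H2AX Ser139 measured by HTRF (ex 320 nm; em 665 and 620 nm) after 24 hr antibody incubation. Compounds, 15 concentrations, 0.76% DMSO, were applied to CHO-K1 cells for 3hr at 37C before lysis.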

[9] = qHTS assay to identify small molecule agonists of the hypoxia (HIF-1) signaling pathway (AID 1224846; active = well fitted activation curve with a large enough effect in the signal ratio in the repeat runs, not every such curve was filed as active; the % refers to the signal ratio)
Method in brief: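 Compounds from the Tox21 10K library, dissolved in DMSO, are tested for induction of a hypoxia response element–controlled beta-lactamase reporter in ME-180 cells. Exposure lasts 17 hrs at 37C after a 5 hr settling period, followed by CCF4-AM FRET substrate.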

[10] = qHTS assay to identify small molecule agonists of H2AX - cell viability counter screen (AID 1224847; calls by dose curve;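 note: wild-type CHO-K1 cells; top concentration of the series differs between compounds; nearly all actives have a fitted effect of over 30% in size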)
Method in brief: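 Counter-screen for viability: CellTiter-Glo ATP luminescence read after 3 h compound treatment (15-point titration, 0.76% DMSO final) of CHO-K1 cells at 37C, with 30 min room-temperature reagent incubation.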

[11] = qHTS RealTime-Glo MT Cell Viability Assay in HepG2 cells - 24 hour (AID 1224867); note: nearly all actives have a fitted effect of over 50% in size
Method in brief: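 HepG2 suspension premixed with RealTime-Glo reagents is plated at 600 cells per well and left 5 h at 37 C/5% CO2. Compounds in DMSO then go in, and bioluminescence reflecting viable cell number is recorded over 40 h.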

[12] = qHTS RealTime-Glo MT Cell Viability Assay in HEK293 cells - 32 hour (AID 1224868); note: nearly all actives have a fitted effect of over 50% in size; note: potency is the fitted concentration of half-maximal effect
Method in brief: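 Reads taken at 0, 8, 16, 24, 32 and 40 h from the same wells. HEK293 cells (600/well) carried RealTime-Glo reagents from seeding, with compound added after a 5 h settle at 37 C.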

[13] = qHTS assay to identify small molecule antagonists of the constitutive androstane receptor (CAR) signaling pathway - cell viability counter screen (AID 1224837); note: nearly all actives have a fitted effect of over 45% in size
Method in brief: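 Viability was measured with CellTiter-Fluor in a HepG2 line carrying stably transfected hCAR and a CYP2B6-2.2kb construct. Cells were exposed for 23 hr at 37 C to 15 compound concentrations with 50 nM CITCO as agonist.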

[14] = qHTS assay to identify small molecule agonists of the hypoxia (HIF-1) signaling pathway - cell viability counter screen (AID 1224844; calls by dose curve; note: nearly all actives have a fitted effect of over 50% in size; note: potency is the fitted concentration of half-maximal effect)
Method in brief: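 Cytotoxicity was measured in parallel with the HRE-driven beta-lactamase readout: after 17 hrs of compound exposure at 37C, HRE-bla ME-180 cells received CellTiter-Glo and luminescence was recorded 30 min later.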

[15] = A CellTox Green Cytotoxicity Assay to monitor cytotoxicity in HEK293 cells - 0 hour (AID 1224869); note: nearly all actives have a fitted effect of over 50% in size
Method in brief: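 Cells (HEK293, 600/well) and dye reagent are dispensed together. After 5 h at 37 C, 23 nL compound is pinned in. Plates stay at 37 C for 40 h with fluorescence read at 0h, 8h, 16h, 24h, 32h and 40h.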

[16] = qHTS assay to identify small molecule agonists of the estrogen related receptor signaling pathway with the pleiotropic PPARgamma coactivator (PGC) from Tox21 10K library (AID 1224842); note: nearly all actives have a fitted effect of over 15% in size
Method in brief: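 Luminescence from One-Glo (30 min, room temperature) measured after PGC/ERR cells had 18 h at 37 C with pinned compound (23 nL in DMSO). Cells had been seeded at 2,000 per well and pre-incubated 6 h.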

[17] = qHTS assay to identify small molecule antagonists of the estrogen related receptor (ERR) signaling pathway from Tox21 library (AID 1224848); note: nearly all actives have a fitted effect of over 50% in size
Method in brief: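 ERR cell line, 2,000 cells/well. 6 h settle, then compound (DMSO) added; 18 h at 37 C; ONE-Glo luminescence after 30 min RT.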

[18] = qHTS assay to identify small molecule agonists of the estrogen related receptor (ERR) signaling pathway from Tox21 library (AID 1224849; calls by dose curve; note: nearly all actives have a fitted effect of over 15% in size); conditions: ERR reporter cell line, ONE-Glo luciferase, 18 h; at 92.4 µM (top of the series) unless noted
Method in brief: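 Cells carrying the ERR reporter were plated and allowed to settle for 6 h, exposed to library compounds for 18 h at 37 C, then lysed with ONE-Glo and luminescence measured.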

[19] = qHTS assay to identify small molecule antagonists of the estrogen related receptor signaling pathway with the pleiotropic PPARgamma coactivator (PGC) from Tox21 10K library (AID 1224841; call rule not given here)
Method in brief: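 Steps: plate 2,000 PGC/ERR cells per well; incubate 6 h at 37 C with 5% CO2; transfer compounds from DMSO stocks by pin tool; incubate 18 h at 37 C; add One-Glo; measure luminescence 30 min later.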

Structure (SMILES) | Potency [1] | Potency [2] | Potency [3] | Potency [4] | Potency [5] | Potency [6] | Potency [7] | Potency [8] | outcome [9] | Potency [10] | outcome [11] | Potency [12] | Potency [13] | Potency [14] | Potency [15] | Potency [16] | Potency [17] | activity change, positive = activation [18] | Potency [19]
CCCCCCCCCCCCCCCCN | inactive | inactive | inactive | inactive | inactive | inactive | inactive | inactive | inactive | inactive | inactive | inactive |  |  |  |  |  |  | 
Cc1ccc(Cl)c(OCC(O)CNC(C)(C)C)c1 (stereo unspecified) | inactive | inactive | inactive |  |  | inactive |  | inactive | inactive | inactive | inactive | inactive | inactive | inactive | inactive |  |  |  | 
CCCC(=O)OCCC(C)C | inactive | inactive | inactive |  |  | inactive | inactive | inactive | inactive |  | inactive | inactive | inactive |  | inactive |  |  |  | 
CC(Cc1ccccc1)(NC(=O)CN)c1ccccc1 (stereo unspecified) | inactive | inactive | inactive |  |  | inactive | inactive | inactive | inactive |  | inactive | inactive | inactive | inactive | inactive |  |  |  | 
CC(C)CCCCCCCOC(=O)c1ccc(C(=O)OCCCCCCCC(C)C)c(C(=O)OCCCCCCCC(C)C)c1 | inactive | inactive | inactive | inactive | inactive | inactive | inactive |  | inactive | inactive | inactive | inactive |  |  |  | inactive | inactive | -6.08% | 
O=C1CCCN1CCO | inactive | inactive | inactive | inactive | inactive | inactive | inactive | inactive |  | inactive | inactive | inactive |  | 21.9 µM (active) | inactive |  |  |  | 
CC(=O)Nc1ccn(C2COC(COC(=O)c3ccccc3)O2)c(=O)n1 (stereo unspecified) | inactive | inactive | inactive |  | inactive | inactive | inactive | inactive |  | inactive | inactive | inactive |  | inactive | inactive | inactive | inactive | -13.3% [at 42.5 µM] | inactive
C=CC(=O)NC(C)(C)C | inactive | inactive | inactive | inactive | inactive | inactive | inactive | inactive |  | inactive | inactive | inactive |  | inactive | inactive |  |  |  | 
CC(C)CCCCCOC(=O)CS | inactive | inactive | inactive | inactive | inactive | inactive |  | inactive | inactive | inactive | inactive | inactive |  | inactive | inactive |  |  |  | 
CCCc1ccc(OC)cc1 | inactive | inactive | inactive |  |  | inactive | inactive | inactive | inactive | inactive | inactive |  | inactive | inactive | inactive |  |  |  | 
CCOC(OCC)OCC | inactive | inactive | inactive | inactive |  | inactive | inactive | inactive | inactive |  | inactive | inactive |  | inactive | inactive |  |  |  | 
C=CC(C)(O)CC/C=C(/C)CCC=C(C)C (stereo unspecified) | inactive | inactive | inactive |  |  | inactive |  | inactive | inactive | inactive | inactive |  | inactive | inactive | inactive |  |  |  | 
C[C@H](N)C(=O)N[C@@H](C)C(=O)NC1[C@H]2CN(c3nc4c(cc3F)c(=O)c(C(=O)O)cn4-c3ccc(F)cc3F)C[C@@H]12 (stereo partly specified) | inactive | inactive | inactive | inactive |  | inactive | inactive | inactive |  | inactive | inactive | inactive |  | inactive | inactive |  | inactive |  | inactive
CC1(C)[C@@H]2CC[C@]3(C2)[C@@H]1C(=O)CCC3(C)C | inactive | inactive | inactive | inactive |  | inactive | inactive | inactive | inactive | inactive | inactive | inactive |  | inactive | inactive |  |  |  | 
CC(C(=O)O)c1ccc2c(c1)Cc1cccnc1O2 (stereo unspecified) | inactive | inactive | inactive |  |  | inactive | inactive | inactive | inactive | inactive | inactive |  | inactive |  | inactive |  |  |  | 
COc1cc(CNC(=O)CCCC/C=C/C(C)C)ccc1O | inactive | inactive | inactive | inactive |  | inactive | inactive | inactive |  |  | inactive | 7.56 µM (active) |  | inactive |  |  |  |  | 
O=C(Nc1ccc2c(c1)Cc1ccccc1-2)C(F)(F)F | inactive | 6.33 µM (active) | inactive | inactive | 27.3 µM (active) | inactive | inactive | inactive | inactive | inactive | inactive |  |  | inactive | inactive |  |  |  | 
C[C@H]1C[C@H]2[C@@H]3CCC4=CC(=O)C=C[C@]4(C)[C@@]3(F)[C@@H](O)C[C@]2(C)[C@@]1(O)C(=O)COP(=O)(O)O | inactive | inactive | inactive |  |  | inactive | inactive | inactive |  |  | inactive | inactive | inactive | inactive | inactive |  |  |  | 
C1=COCCC1 | inactive | inactive | inactive |  |  | inactive |  | inactive | inactive | inactive | inactive | inactive | inactive | inactive |  |  |  |  | 
COc1cc(C)c(Cc2cnc(N)nc2N)cc1OC | inactive | inactive | inactive | inactive | inactive | inactive |  | inactive | inactive | inactive | inactive | inactive |  | inactive | inactive | inactive | inactive | -2.44% [at 42.5 µM] | inactive
